# Reference: PubChem BioAssay (Tox21)
# Inconclusive results are not listed. Where a call stands in place of a potency, no number is given. Activity calls are given as the source filed them. Unless noted, calls follow the shape of the dose curve; as a rule, active = well fitted curve in the direction sought with a large enough effect in the repeat runs; inconclusive = weak or mixed curves; inactive = no such curve, though single readings can be large; an effect the other way counts as inactive or inconclusive.
# Experiments:
# [1] = qHTS assay to identify small molecule agonists of the peroxisome proliferator-activated receptor delta (PPARd) signaling pathway - cell viability counter screen (AID 743211); also: nearly all actives have a fitted effect of over 55% in size; also: potency is read from the fitted curve at half-maximal effect
# Outline: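 Viability of GeneBLAzer PPARd UAS-bla HEK293H cells was assessed after 17 h compound incubation at 37C, using CellTiter-Glo reagent added after the reporter read and luminescence recorded 30 min later.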
# [2] = biological target: Peroxisome proliferator-activated receptor delta (Homo sapiens) (UniProt Q03181); assay: qHTS assay to identify small molecule agonists of the peroxisome proliferator-activated receptor delta (PPARd) signaling pathway (AID 743212; calls by dose curve)
# Sequence of Peroxisome proliferator-activated receptor delta (Homo sapiens) (Q03181 whole entry, looked up): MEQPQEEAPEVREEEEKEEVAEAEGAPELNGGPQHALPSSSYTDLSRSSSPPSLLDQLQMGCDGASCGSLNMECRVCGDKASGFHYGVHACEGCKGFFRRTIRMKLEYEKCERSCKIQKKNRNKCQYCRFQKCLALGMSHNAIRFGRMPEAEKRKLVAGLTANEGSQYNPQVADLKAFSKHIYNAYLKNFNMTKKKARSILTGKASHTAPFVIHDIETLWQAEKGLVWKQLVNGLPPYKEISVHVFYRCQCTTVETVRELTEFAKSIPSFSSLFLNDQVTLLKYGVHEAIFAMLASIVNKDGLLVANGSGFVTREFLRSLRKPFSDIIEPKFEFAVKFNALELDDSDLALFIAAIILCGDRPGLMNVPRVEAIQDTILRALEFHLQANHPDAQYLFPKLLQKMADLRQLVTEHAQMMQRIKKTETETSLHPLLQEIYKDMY
# Outline: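 GeneBLAzer UAS-bla HEK293H cells carrying a PPARδ construct were exposed to compounds at 37 °C. Beta-lactamase activity was read by FRET fluorescence after 2 h at room temperature with LiveBLAzer B/G substrate.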
# [3] = biological target: Peroxisome proliferator-activated receptor delta (Homo sapiens) (UniProt Q03181); assay: qHTS assay to identify small molecule antagonists of the peroxisome proliferator-activated receptor delta (PPARd) signaling pathway (AID 743215; active = well fitted inhibition curve with a large enough effect in the signal ratio in the repeat runs, not every such curve was filed as active; the % refers to the signal ratio;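 also: cells stimulated with agonist L165041 at 300 nM final during compound exposure; series mostly up to about 62 µM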)
# Outline: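 Read-out is beta-lactamase FRET fluorescence, measured 2 h after substrate addition at room temperature. Beforehand, UAS-bla HEK293H cells carrying the PPARd reporter were exposed to compounds with L165041 at 300 nM final for 17 h at 37 C.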
# [4] = qHTS assay to identify small molecule antagonists of the farnesoid-X-receptor (FXR) signaling pathway - cell viability counter screen (AID 743221; active = well fitted cell-killing curve with a large enough effect in the repeat runs, not every such curve was filed as active; also: nearly all actives have a fitted effect of over 50% in size)
# Outline: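 Quantitative HTS of the Tox21 10K library run in parallel with the beta-lactamase reporter read. HEK 293T cells carrying a UAS-driven bla reporter got compound and 50 uM CDCA (final) for 16 h; ATP-based luminescence followed.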
# [5] = qHTS assay to identify small molecule agonists of the vitamin D receptor (VDR) signaling pathway - cell viability counter screen (AID 743224); also: series mostly up to about 63 µM; nearly all actives have a fitted effect of over 50% in size
# Outline: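 Luminescence from CellTiter-Glo, read after 30 min at room temperature, reports viability of VDR-bla cells treated with compounds for 16 h at 37C in the wells used for the beta-lactamase FRET read.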
# [6] = qHTS assay to identify small molecule antagonists of the vitamin D receptor (VDR) signaling pathway - cell viability counter screen (AID 743225); also: nearly all actives have a fitted effect of over 50% in size
# Outline: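 Cells (VDR-UAS-bla HEK 293T) are plated, rested 4 h at 37C, dosed with compound and 3 nM final 1-alpha,25-dihydroxy vitamin D3, and incubated 16 h. Viability is taken from CellTiter-Glo luminescence in the reporter wells.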
# [7] = qHTS assay to identify small molecule agonists of the NFkB signaling pathway - cell viability counter screen (AID 1159515; calls by dose curve; also: series mostly up to about 61 µM; nearly all actives have a fitted effect of over 55% in size)
# Outline: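 Luminescence from CellTiter-Glo (30 min, room temperature) gives viability, measured in the same wells as the beta-lactamase reporter read. Cells were NFkB-bla ME-180, 2,000 per well, treated 5 hr with compounds.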
# [8] = qHTS assay to identify small molecule agonists of the endoplasmic reticulum stress response signaling pathway (AID 1159516; active = well fitted activation curve with a large enough effect in the signal ratio in the repeat runs, not every such curve was filed as active; the % refers to the signal ratio)
# Outline: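 Read-out is beta-lactamase cleavage of a FRET substrate (405 nm excitation; 460 and 530 nm emissions) in ESRE-bla HeLa cells after a 5 hr compound exposure at 37 C. Substrate incubation ran 2 hr at room temperature.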
# [9] = qHTS assay to identify small molecule agonists of the endoplasmic reticulum stress response signaling pathway - cell viability counter screen (AID 1159517; calls by dose curve;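 also: HeLa cells carrying an ER stress response element beta-lactamase reporter; series mostly up to about 61 µM; nearly all actives have a fitted effect of over 50% in size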)
# Outline: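 ESRE-bla HeLa cells, 1,500 per well, seeded overnight then treated with compounds for 5 hr at 37 C. After the beta-lactamase read, viability in the same wells is measured by CellTiter-Glo luminescence after 30 min at room temperature.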
# [10] = qHTS assay to identify small molecule antagonists of the retinoid-related orphan receptor gamma (ROR-gamma) signaling pathway - cell viability counter screen (AID 1159520); also: nearly all actives have a fitted effect of over 50% in size
# Outline: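 Tet-on ROR gamma CHO cells were given compounds for 2 hr, then doxycycline hyclate at 1 uM final, and incubated 16 hr at 37 C. Viability was measured as ATP content by CellTiter-Glo luminescence.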
# [11] = biological target: Nuclear receptor ROR-gamma (Homo sapiens) (UniProt P51449); assay: qHTS assay to identify small molecule antagonists of the retinoid-related orphan receptor gamma (ROR-gamma) signaling pathway (AID 1159521; also: nearly all actives have a fitted effect of over 50% in size; also: potency is read from the fitted curve at half-maximal effect)
# Outline: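 RORγ antagonism is scored from reduced reporter luminescence in Tet-on CHO cells. Induction used 1 uM final doxycycline hyclate for 16 h at 37 C, following a 2 h compound exposure.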
# [12] = qHTS assay to identify small molecule agonists of the AP-1 signaling pathway - cell viability counter screen (AID 1159525; calls by dose curve; also: nearly all actives have a fitted effect of over 55% in size)
# Outline: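 AP-1-bla ME-180 cells in Opti-MEM with 0.5% dialyzed FBS, compound exposure 5 h at 37 C in 15-point titration. Viability read in the same wells as ATP content by CellTiter-Glo luminescence, normalised to tetra-n-octylammonium bromide and DMSO controls.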
# [13] = qHTS assay to identify small molecule agonists of the AP-1 signaling pathway (AID 1159526; calls by dose curve)
# [14] = qHTS assay to identify small molecule antagonists of the peroxisome proliferator-activated receptor delta (PPARd) signaling pathway - cell viability counter screen (AID 743213); also: nearly all actives have a fitted effect of over 50% in size; also: potency is read from the fitted curve at half-maximal effect
# Outline: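 CellTiter-Glo was added to PPARd-bla HEK293H wells following 17 h compound treatment in the presence of 300 nM L165041. Luminescence was recorded after 30 min at room temperature.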
# [15] = biological target: Bile acid receptor (Homo sapiens) (UniProt Q96RI1); assay: qHTS assay to identify small molecule antagonists of the farnesoid-X-receptor (FXR) signaling pathway (AID 743217; active = well fitted inhibition curve with a large enough effect in the signal ratio in the repeat runs, not every such curve was filed as active; the % refers to the signal ratio)
# Sequence of Bile acid receptor (Homo sapiens) (Q96RI1 whole entry, looked up): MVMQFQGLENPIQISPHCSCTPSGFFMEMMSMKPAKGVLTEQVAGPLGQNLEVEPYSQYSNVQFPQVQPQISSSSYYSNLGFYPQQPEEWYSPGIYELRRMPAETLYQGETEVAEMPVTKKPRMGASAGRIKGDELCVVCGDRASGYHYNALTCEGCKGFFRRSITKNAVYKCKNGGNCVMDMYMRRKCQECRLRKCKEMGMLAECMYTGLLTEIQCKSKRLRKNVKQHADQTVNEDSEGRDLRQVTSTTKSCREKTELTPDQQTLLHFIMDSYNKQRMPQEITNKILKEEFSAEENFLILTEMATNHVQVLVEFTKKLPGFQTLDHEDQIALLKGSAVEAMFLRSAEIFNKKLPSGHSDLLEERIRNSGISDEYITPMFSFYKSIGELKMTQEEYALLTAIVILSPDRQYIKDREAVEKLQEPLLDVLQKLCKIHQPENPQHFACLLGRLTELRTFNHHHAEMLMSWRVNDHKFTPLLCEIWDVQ
# Outline: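 HEK 293T FXR-UAS-bla, 5000 cells/well; compound + CDCA 50 uM final; 16 h, 37 °C; B/G FRET substrate 2 h RT; fluorescence.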
# [16] = qHTS assay to identify small molecule agonists of the farnesoid-X-receptor (FXR) signaling pathway - cell viability counter screen (AID 743218); also: nearly all actives have a fitted effect of over 45% in size
# Outline: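 HEK 293T FXR-bla cells; 5 h pre-incubation, 16 h compound exposure at 37 C; LiveBLAzer substrate 2 h RT, then CellTiter-Glo 30 min RT, luminescence.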
# [17] = biological target: Bile acid receptor (Homo sapiens) (UniProt Q96RI1); assay: qHTS assay to identify small molecule agonists of the farnesoid-X-receptor (FXR) signaling pathway (AID 743220; active = well fitted activation curve with a large enough effect in the signal ratio in the repeat runs, not every such curve was filed as active; the % refers to the signal ratio)
# Outline: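 Beta-lactamase reporter under UAS control in GeneBLAzer FXR HEK 293T cells (5000/well) measured with LiveBLAzer FRET substrate after 2 h at room temperature. Compound exposure lasted 16 h at 37C.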
# [18] = biological target: Vitamin D3 receptor (Homo sapiens) (UniProt P11473); assay: qHTS assay to identify small molecule antagonists of the vitamin D receptor (VDR) signaling pathway (AID 743223; active = well fitted inhibition curve with a large enough effect in the signal ratio in the repeat runs, not every such curve was filed as active; the % refers to the signal ratio)
# Sequence of Vitamin D3 receptor (Homo sapiens) (P11473 whole entry, looked up): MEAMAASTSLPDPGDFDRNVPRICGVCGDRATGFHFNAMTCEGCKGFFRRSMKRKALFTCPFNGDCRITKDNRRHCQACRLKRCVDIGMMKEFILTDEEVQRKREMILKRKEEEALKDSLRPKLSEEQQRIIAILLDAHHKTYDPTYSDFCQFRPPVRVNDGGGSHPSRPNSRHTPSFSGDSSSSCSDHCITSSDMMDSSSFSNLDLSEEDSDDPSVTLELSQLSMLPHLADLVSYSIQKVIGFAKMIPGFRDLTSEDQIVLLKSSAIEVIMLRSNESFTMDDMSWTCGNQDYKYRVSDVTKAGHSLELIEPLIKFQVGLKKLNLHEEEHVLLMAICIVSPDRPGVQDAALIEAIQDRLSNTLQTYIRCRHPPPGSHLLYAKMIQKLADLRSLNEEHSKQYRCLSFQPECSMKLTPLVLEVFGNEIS
# Outline: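 Fluorescence from LiveBLAzer B/G FRET substrate, read after 2 h at room temperature, reflects beta-lactamase reporter activity in VDR-bla cells treated 16 h at 37C with compounds and agonist 1alpha,25-dihydroxyvitamin D3 (3 nM final).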
# [19] = biological target: Vitamin D3 receptor (Homo sapiens) (UniProt P11473); assay: qHTS assay to identify small molecule agonists of the vitamin D receptor (VDR) signaling pathway (AID 743222; calls by dose curve)
# Outline: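 VDR-bla cells, 2,000/well; 4 h preincubation 37C; cpd (DMSO) 16 h; LiveBLAzer B/G substrate 2 h RT; fluorescence intensity read.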
Structure (SMILES),Potency [1],outcome [2],outcome [3],Potency [4],Potency [5],Potency [6],Potency [7],Potency [8],outcome [9],Potency [10],Potency [11],Potency [12],Potency [13],Potency [14],outcome [15],Potency [16],outcome [17],Potency [18],outcome [19]
CCCC(C)C,inactive,inactive,inactive,inactive,inactive,inactive,inactive,inactive,inactive,inactive,inactive,inactive,inactive,–,–,–,–,–,–
CC(=O)NCCCS(=O)(=O)O,inactive,inactive,–,inactive,inactive,inactive,inactive,inactive,inactive,inactive,inactive,inactive,inactive,inactive,inactive,inactive,inactive,–,–
CC(=O)/C(C)=C/C1C(C)=CCCC1(C)C (centres undefined),inactive,inactive,inactive,inactive,inactive,inactive,inactive,inactive,inactive,inactive,inactive,inactive,inactive,inactive,–,inactive,–,–,–
CCOC(=O)CC(C)C,inactive,inactive,–,inactive,inactive,inactive,inactive,inactive,inactive,inactive,inactive,inactive,inactive,inactive,–,inactive,–,–,–
CCCc1ccccc1,inactive,inactive,inactive,inactive,inactive,inactive,inactive,inactive,inactive,inactive,inactive,inactive,inactive,inactive,–,inactive,–,inactive,–
CCCCCCCCCC(=O)OCC,inactive,inactive,inactive,–,inactive,inactive,inactive,inactive,inactive,inactive,inactive,inactive,inactive,inactive,–,inactive,–,inactive,inactive
Cc1cccc(OCCOc2cccc(C)c2)c1,inactive,inactive,inactive,inactive,inactive,–,inactive,inactive,inactive,inactive,inactive,inactive,inactive,inactive,–,inactive,–,–,–
O=C(c1ccccc1)c1ccc2n1CCC2C(=O)O (centres undefined),inactive,–,–,–,inactive,inactive,inactive,inactive,inactive,inactive,inactive,inactive,inactive,inactive,–,inactive,–,–,–
CC(=O)O[C@@H]1C(=O)O[C@@H]2[C@H]1OC(=O)[C@@H]2OC(C)=O,inactive,inactive,–,inactive,–,inactive,inactive,inactive,inactive,inactive,inactive,inactive,inactive,–,–,inactive,–,–,–
C[C@H](CCC(=O)O)[C@H]1CC[C@H]2[C@@H]3[C@H](O)C[C@@H]4C[C@H](O)CC[C@]4(C)[C@H]3CC[C@]12C,inactive,–,–,inactive,–,–,inactive,inactive,inactive,inactive,inactive,inactive,inactive,–,–,inactive,–,–,–
Cn1c(=O)c2c(ncn2CC(O)CO)n(C)c1=O (centres undefined),inactive,inactive,–,inactive,inactive,inactive,inactive,inactive,inactive,inactive,inactive,inactive,inactive,–,inactive,–,–,–,–
CC(C)(C)C(=O)OCOP(=O)(COCCn1cnc2c(N)ncnc21)OCOC(=O)C(C)(C)C,inactive,–,–,inactive,inactive,inactive,inactive,inactive,inactive,inactive,11.9 µM (active),inactive,inactive,inactive,–,inactive,–,–,–
Oc1ccc2c(c1)OCO2,inactive,–,–,inactive,inactive,inactive,inactive,inactive,inactive,inactive,inactive,inactive,inactive,inactive,–,inactive,–,–,inactive
O=C(c1ccc(O)cc1)c1ccc(O)cc1,inactive,inactive,–,inactive,inactive,inactive,inactive,inactive,inactive,inactive,inactive,inactive,inactive,–,–,inactive,–,–,–
Cc1ccc(C)o1,inactive,–,inactive,–,–,inactive,inactive,inactive,inactive,inactive,inactive,inactive,inactive,inactive,inactive,inactive,inactive,–,inactive
CC(C)=CCCC(C)CC=O (centres undefined),inactive,–,–,inactive,inactive,inactive,inactive,inactive,inactive,inactive,inactive,inactive,inactive,inactive,inactive,inactive,inactive,–,inactive
CC/C(=C\C(=N/O)C(N)=O)C(C)[N+](=O)[O-] (centres undefined),inactive,–,–,inactive,inactive,inactive,inactive,inactive,inactive,inactive,inactive,inactive,inactive,inactive,–,inactive,–,–,inactive
O=C(Nc1ccccc1)OCC(CN1CCCCC1)OC(=O)Nc1ccccc1 (centres undefined),26.6 µM (active),–,–,inactive,–,inactive,inactive,inactive,inactive,inactive,inactive,inactive,inactive,26.6 µM (active),–,–,inactive,–,inactive
Cc1ccccn1,inactive,–,–,inactive,–,inactive,inactive,inactive,inactive,inactive,inactive,inactive,inactive,inactive,inactive,inactive,inactive,inactive,inactive
CCCCCCc1ccc(N)cc1,inactive,–,inactive,inactive,–,inactive,inactive,inactive,inactive,inactive,inactive,inactive,inactive,inactive,inactive,–,–,–,inactive
CC[C@@H]1C[C@H](N(Cc2cc(C(F)(F)F)cc(C(F)(F)F)c2)C(C)=O)c2cc(C(F)(F)F)ccc2N1C(=O)OC(C)C,inactive,–,–,inactive,inactive,inactive,inactive,inactive,inactive,inactive,inactive,inactive,inactive,–,–,inactive,–,inactive,inactive
CC(C)(Oc1ccc(Cl)cc1)C(=O)OCCCOC(=O)C(C)(C)Oc1ccc(Cl)cc1,inactive,–,–,inactive,inactive,inactive,inactive,inactive,inactive,inactive,inactive,inactive,inactive,inactive,–,inactive,–,inactive,inactive
CCCCCC(CO)CCC (centres undefined),inactive,–,–,inactive,–,inactive,inactive,inactive,inactive,inactive,inactive,inactive,inactive,–,–,inactive,–,–,inactive
O=S(=O)(O)c1ccc(O)c2ncccc12,inactive,–,–,inactive,–,inactive,inactive,inactive,inactive,inactive,inactive,inactive,inactive,inactive,inactive,–,inactive,–,inactive
